This passage reports outcome results from PubChem BioAssay (NCATS).

Results filed as inconclusive are left out. Active and inactive are the calls of the source. Calls come from the whole dose curve; as a rule, active = well fitted cell-killing curve with a large enough effect; inconclusive = small, poorly fitted or top-dose-only effect, or effect the other way; inactive = flat fitted curve, though single readings scatter.

The subject of the assay is CAOV3. As to the kind of experiment: Primary qHTS to identify gynecologic anti-cancer compounds using libraries of approved drugs and bioactive compounds (AID 1345084). Note: nearly all actives have a fitted effect of over 55% in size. Conditions: Gynecologic cancer cell panel viability, ATPlite luminescence, 48 h; series mostly up to 57.5 µM. The source says:
National Center for Advancing Translational Sciences [NCATS] Assay Overview: Chemotherapeutic drug responses vary from cancer to cancer and from patient to patient. These variations could be caused by a number of factors including patient genomic background, tumor mutations, tumor heterogeneity, and aspects of drug treatment. Chemotherapeutic drug resistance is also a common issue and can lead to ineffective treatment and patient death. Here we have profiled the cell killing effects of thousands of compounds to characterize the responses in three gynecological cancers, identify cancer-selective compounds, and understand the diversity of responses to these compounds from pan-cancer suppressors to single cell line selective compounds. In this assay, we screened a 7,914 compound drug library that included approved drug and bioactive compounds in six ovarian, three cervical, and […] placental cancer cell lines using the ATPlite assay for cell viability. […] The cervical cancer cell lines included HeLa, Ca Ski, and C-33 A. The placental cancer cell lines included JEG-3. HEK 293T cells were used as the control cell line to determine the selectivity index. ATPlite is a luminescence based assay reliant on the conversion of a luciferase substrate to light in the presence of ATP. As a cytotoxic compound will suppress growth and decrease the number of cells, the concentration of ATP will decrease, and less light signal will be detected in the well.
Assay Protocol Summary: 1,000 cells in 4 uL of media were dispensed into white, solid bottom 1536-well plates using a Multidrop Combi (Thermo Scientific). The Assay plates were incubated for 16 hours at 37 C with 5% CO2 in assay plates, followed by the addition of 23 nL of DMSO or drug dissolved in DMSO. Each compound was assayed in five concentrations (0.092, 0.46, 2.3, 11.5, and 57.5 uM), using the automated Wako 1536 Pin Tool workstation and incubated at 37 C with 5% CO2 48 hours. 4 uL of ATPlite, the ATP monitoring reagent, was then added to the each well of the assay plates using the Multidrop Combi reagent dispenser followed by incubation for 15 minutes at room temperature. The resulting luminescence was measured using the ViewLux plate reader.
(In general: qHTS replaces the single test concentration by a dilution series.)
In the case of `CC[N+](CC)(CC(=O)Nc1c(C)cccc1C)Cc1ccccc1`, the result was inactive.

As to `O=C(NCC(O)CO)c1c(I)c(C(=O)NCC(O)CO)c(I)c(N(CCO)C(=O)CO)c1I` (stereo not given), the compound was classed as inactive.

In the case of `CN(C(=O)c1c(O)c2ccccc2n(C)c1=O)c1ccccc1`, the compound was classed as inactive.

Take `COc1ccc(C(=O)NCc2ccc(OCCN(C)C)cc2)cc1OC`: the result was inactive.

On to `O=C(O)Cc1cn(-c2ccccc2)nc1-c1ccc(Cl)cc1`, for which the compound was called inactive.

For the compound `CCc1cccc(CC)c1NC(=O)CN(CC(=O)O)CC(=O)O`, the compound was classed as inactive.

With `O=C(O)c1ccc(OCCCOc2ccc(C(=O)O)cc2)cc1`, the outcome was inactive.

On to `O=C(O)c1cc(=O)c2ccccc2o1`, for which the compound was called inactive.

Consider `Cc1ccc2c(c1)c1c3n2CCNC3CCC1` (stereo not given), for which the outcome was inactive.

Take `Cc1cc(-n2nc3ccc(Cl)cc3n2)c(O)c(C(C)(C)C)c1`: the call was inactive.

For `COc1ccc(NS(=O)(=O)c2ccc(N)cc2)nn1`, the result was inactive.

With `O=C(O)C(S)C(S)C(=O)O` (stereo not given), the result was inactive.

Regarding `CCOc1ccc(C(=O)OCCN(CC)CC)cc1`, the compound was called inactive.

For `CCN[C@H]1CN(CCCOC)S(=O)(=O)c2sc(S(N)(=O)=O)cc21`, the compound was called inactive.

Turning to `COc1ccccc1OCC(O)CO` (stereo not given), the outcome was inactive.

In the case of `Cc1cc(=O)[nH]c(=S)[nH]1`, the call was inactive.

In the case of `CC1CC(OC(=O)c2ccccc2O)CC(C)(C)C1` (stereo not given), the outcome was inactive.

`CC1(c2ccccc2)OC(C(=O)O)=CC1=O` (stereo not given): the result was inactive.

On to `NCC1CCC(C(=O)Oc2ccc(CCC(=O)O)cc2)CC1` (stereo not given), for which the call was inactive.

For `NNC(=O)CP(=O)(c1ccccc1)c1ccccc1`, the compound was called inactive.

As to `O=C(O)COC(=O)Cc1ccccc1Nc1c(Cl)cccc1Cl`, the outcome was inactive.

Regarding `O=C(CN1CCNCC1)NC1CCCCC1`, the compound was classed as inactive.

Regarding `CCOC(N)=O`, the outcome was inactive.

As for `CC(=O)N(CC(O)CN(C(C)=O)c1c(I)c(C(=O)NCC(O)CO)c(I)c(C(=O)NCC(O)CO)c1I)c1c(I)c(C(=O)NCC(O)CO)c(I)c(C(=O)NCC(O)CO)c1I` (stereo not given), the result was inactive.

Regarding `CCCCCOC(=O)Nc1nc(=O)n([C@@H]2O[C@H](C)[C@@H](O)[C@H]2O)cc1F`, the compound was called inactive.

Regarding `CCCCCC(N)=O`, the compound was classed as inactive.

Regarding `CCc1nnc(NS(=O)(=O)c2ccc(N)cc2)s1`, the call was inactive.

With `O=C(c1ccccc1)C(O)c1ccccc1` (stereo not given), the compound was classed as inactive.

For `C[C@@H](N)C(=O)O`, the compound was called inactive.

Take `COc1cc(O)cc(O)c1`: the compound was classed as inactive.

For `CC(C)c1cc2c(cc1S(=O)(=O)O)[C@@]1(C)CCC[C@@](C)(C(=O)O)[C@@H]1CC2`, the outcome was inactive.

For the compound `O=C(NCCCN1CCOCC1)c1ccc(Cl)cc1`, the compound was called inactive.

Turning to `Cc1cc(C)c(NC(=O)CN(CC(=O)O)CC(=O)O)c(C)c1Br`, the call was inactive.

In the case of `C[N+](C)(C)CC[N+]1(C)Cc2c(Cl)c(Cl)c(Cl)c(Cl)c2C1`, the outcome was inactive.

Regarding `O=C(O)CCCCC1CCSS1` (stereo not given), the compound was called inactive.

With `CC(=O)[C@@]1(O)CC[C@H]2[C@@H]3C[C@H](C)C4=CC(=O)C=C[C@]4(C)[C@@]3(F)[C@@H](O)C[C@@]21C`, the compound was classed as inactive.

Consider `CCN(CC)C(=O)c1cccc(C)c1`, for which the compound was classed as inactive.

In the case of `Cc1c(C(=O)NCCO)[n+](=O)c2ccccc2n1[O-]`, the compound was classed as inactive.

Take `CC(C(=O)O)c1ccc2c(c1)Cc1cccnc1O2` (stereo not given): the compound was called inactive.

For the compound `Cc1cccc(C)c1NC(=O)CC12CCCN1CCC2`, the compound was classed as inactive.
